Data reported in PubChem BioAssay (NCI).
Compounds without any hit were thinned out: in the full panel of roughly 83,000, 20% have a hit.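 Percent growth is the endpoint: 0 to 100 indicates growth inhibition (40 means 60% inhibition), 0 means no net growth, and negative values indicate cell death.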 A number with no mark means an inactive call. The source made the active and inactive calls. Rule for the calls: active = growth percent below 10; inactive = the rest.

Test system: MDA-MB-468 breast
Experiment: NCI-60 one-dose screen, 48 h (100 = growth as untreated, 0 = no growth, -100 = all killed)
Conditions: 10 µM unless noted

With `[O-]c1c[n+](-c2ccc(Cl)cc2)no1` as the compound, how does the growth read?
Its growth is 98.7%.

With `CCCCCCC(C)c1ccccc1O` (stereo not given) (tested in a mixture with another compound) as the compound, how does the growth read?
The growth was 124%.

Which growth does the source give for `COc1ccc(C2C3=C(COC3=O)N(CCO)c3cc4c(cc32)OCCO4)cc1` (stereo not given) here?
The growth was 32.9%.

How did the growth turn out when `COc1ccc(/C=C/c2n[nH]c3ccc(N4CCOC4=O)cc23)cc1` was run?
The growth was -0.999% (active).

How did the growth turn out when `Nc1nc2ccc(-c3nc4ccc5[nH]ncc5c4c4c3CCCC4)cc2s1` was run?
Its growth is 112%.

`O=C(c1ccccc1)c1c(/C=C/c2ccc(Cl)cc2)nc2ccccc2c1/C=C/c1cccs1` was tested. Which growth did it give?
The growth was 94.3%.

For `CCN1C2CCC1/C(=C\c1ccccc1)C(=O)/C2=C/c1ccccc1`, which growth is on record?
The growth was 16.1%.

For `Cn1ccnc1C(=O)/C=C/c1ccc(CNC(=O)c2c(F)c(F)c(F)c(F)c2F)cc1`, which growth is on record?
Its growth is 26.8%.

Which growth does the source give for `S=c1[nH]nc(-c2cc3ccc2CCc2ccc(cc2)CC3)n1C1CC1` here?
Its growth is 106%.

Which growth does the source give for `COC(=O)[C@@H](NC(=O)NC(=O)NC(=O)CI)C(C)C` here?
The growth was 71.6%.

`C=C[C@]1(C)C=C2CC[C@@H]3C(C)(C)C(=O)CC[C@@]3(C)[C@@H]2CC1` was tested. Which growth did it give?
The growth was 110%.

`COc1ccc(Cn2cc3c(c2-c2ccccc2)CCc2cnoc2-3)cc1OC` was tested. Which growth did it give?
The growth was -9% (active).

How did the growth turn out when `COc1ccc2c(c1)c(-c1nc(-c3cn(C)c4ccncc34)cs1)cn2C` was run?
The growth was -28.4% (active).

Which growth does the source give for `Fc1ccc(Nc2ccc3cc(OCCCN4CCOCC4)ccc3n2)cc1F` here?
Its growth is 52.8%.

Which growth does the source give for `COc1ccc(/C=C\c2cc(OC)c(OC)c(OC)c2)cc1OCC(=O)Nc1ccc2nc(C)sc2c1` here?
Its growth is 7.78% (active).
